Screening results as filed in PubChem BioAssay.
Sampled rows, rich in hits. Any-hit rate of the full collection: about 17%.
DT40 TDP1 no CPT = qHTS for Inhibitors of human tyrosyl-DNA phosphodiesterase 1 (TDP1): qHTS in cells in absence of CPT; DT40 Tdp1-/- hTDP1 cells, no CPT, ATP luminescence, 48 h; Potency, µM (top dose mostly 46.2 µM), inactives show top-dose activity change, negative = growth inhibition, usual class: inhibitors; 420,000 compounds, 15% hits; further: on the % scale 0 is the no-effect control and ±100 the full control effect; nearly all actives have a fitted effect of over 55% in size
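Camptothecin absent (DMSO only). Human TDP1-complemented DT40 knockout cells, 400 cells/well, 37 °C for minimum 48 hr; ATP measured via CellTiter-Glo, 30 min dark incubation, luminescence.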
HT1080-NT tox = kills 2HG-producing HT-1080-NT fibrosarcoma cells | Potency, µM (series often up to 46.1 µM), for the others: top-dose activity, negative = less viability, usual class: cytotoxic | AID 686970 | HT-1080-NT fibrosarcoma viability, CellTiter-Glo ATP luminescence, 48 h | 360,000 compounds, 1.6% hits;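 further: NT is the 2HG producing partner of a matched IDH1 knockdown line; 0% = DMSO-treated cells and -100% = media-only wells without cells; nearly all actives have a fitted effect of over 55% in size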
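Viability of the 2HG-overproducing fibrosarcoma line after 48 hours of compound exposure at 37 degrees C was determined by luminescence with CellTiter-Glo, and concentration-effect curves were then fitted and categorized.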
HepG2 tox = counter-screen for TGF-b inhibitors: cytotoxicity in HepG2 cells; HepG2 CAGA-GFP viability, ATP luminescence, 18 h; Potency, µM (doses to about 46.1 µM), for the others: top-dose activity change, negative = cytotoxicity, hits mostly cytotoxic; 410,000 compounds, 0.76% hits
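CellTiter-Glo luminescence gave cytotoxicity after 18 hours at 37 degrees C. The cells were HepG2 CAGA-GFP in 1% FBS DMEM, stimulated with 500 pg/mL TGF-beta after compound addition. %Activity was normalised to no-cell wells (complete cell-killing) and DMSO (no toxicity), and curves were fitted and classified.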
TDP1 cell CPT = growth inhibition of DT40 Tdp1-/-;hTDP1 cells with camptothecin (screen for TDP1 inhibitors); Potency, µM (doses to about 46.2 µM), for inactives: at the highest dose activity change, negative = growth inhibition, usual class: inhibitors; AID 686979; 420,000 compounds, 12% hits; chicken DT40 Tdp1-/-;hTDP1 cells + 20 nM CPT, ATP luminescence, 48 h; further: on the % scale 0 is the no-effect control and ±100 the full control effect; nearly all actives have a fitted effect of over 55% in size
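Chicken DT40 Tdp1-/- cells stably complemented with human TDP1 were seeded at 400 cells/well in medium containing 20 nM camptothecin, exposed to pin-transferred compounds, and grown at 37 °C for at least 48 hr. Viability was read as ATP luminescence.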
HT1080 IDH1KD tx = HT-1080 IDH1 knockdown cell toxicity (counter line). HT-1080 IDH1 knockdown viability, ATP luminescence, 48 h. Potency, µM (highest dose often 46.1 µM), inactives show at the highest dose activity, negative = toxicity, hits mostly cytotoxic. 360,000 compounds, 2% hits. AID 686971;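 further: 0% = DMSO wells and -100% = cell-free medium wells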
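Luminescent ATP read-out (CellTiter-Glo, 10 min at room temperature) after 48 h compound exposure at 37 °C gave viability of IDH1-knockdown HT-1080 cells. Activity was normalised to DMSO and cell-free wells, then fitted as concentration-response curves.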
TGFb SMAD3 inh = TGF-b pathway inhibition | HepG2 CAGA-GFP TGF-b/SMAD3 reporter, GFP fluorescence, 18 h; TGF-beta stimulated, 500 pg/mL final | AID 588855 | 410,000 compounds, 1.2% hits | Potency, µM (series often up to 46.1 µM), without a hit: top-dose activity, negative = inhibition, hits mostly inhibitors; further: on the % scale 0 is the no-effect control and ±100 the full control effect; nearly all actives have a fitted effect of over 65% in size
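TGF-beta reporter screen: HEPG2 CAGA-GFP, 1% FBS, 500 pg/mL TGF-beta final, 18 h; per-cell GFP summed per well; curves fitted and categorized by class.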
Numbers without * were called inactive; ? = inconclusive; / = no result shown; [ ] = remark or other dose. The call rests on the fitted dose curve; in most records, active means well fitted curve in the direction sought with a large enough effect; inconclusive means small, poorly fitted or top-dose-only effect, or another doubt; inactive means no such curve, though single readings can be large; an effect the other way counts as inactive or inconclusive. Potency means the concentration at half of the fitted maximal effect.

SMILES	DT40 TDP1 no CPT	HT1080-NT tox	HepG2 tox	TDP1 cell CPT	HT1080 IDH1KD tx	TGFb SMAD3 inh
O=C1ON=C(c2ccccc2)/C1=C/c1ccccc1	-33%	12%	7%	0%	0%	1%
Cc1cccc(N=C2NC(=O)/C(=C/c3cccnc3)S2)c1C	-27%	2%	-2%	?	-10%	-2%
Cc1cc(C)c(NC(=O)C(C)n2nc(-c3ccc(C)c(C)c3)ccc2=O)c(C)c1 (stereo not drawn)	?	/	3%	?	/	2%
Cc1ccc(C2CC(c3ccccc3)=NN2C(=S)Nc2ccccc2)o1 (stereo not drawn)	5.8µM*	?	8%	3.3µM*	?	-3%
O=C(NC(=S)NC1CCCCCCCCCCC1)c1cccnc1	15µM*	-1%	19%	?	0%	21%
Cc1nnc2sc(-c3ccc(NC(=O)c4ccc(-c5ccc(Cl)cc5Cl)o4)cc3)nn12	?	0%	1%	16µM*	-5%	0%
COc1ccc(-c2noc(-c3ccc(N4CCN(C)CC4)c([N+](=O)[O-])c3)n2)cc1OC	3.3µM*	/	11µM*	5.2µM*	/	?
CCOC(=O)c1c(CSCc2ccccc2)oc2ccc(O)c(CN(C)C)c12	16µM*	21µM*	22µM*	15µM*	18µM*	?
CCCOc1nc(N)c(C#N)c(-c2ccccc2F)c1C#N	?	-1%	-5%	16µM*	-8%	25%
CCn1cc2nc(SCc3ccccc3F)n(Cc3ccc(C)cc3)c(=O)c2n1	12µM*	/	-16%	21µM*	/	?
CC[n+]1c(/C=C/C=C/N(C(C)=O)c2ccccc2)sc2cc(OC)ccc21	2.6µM*	?	-37%	3.3µM*	?	168%
C=CCC1CCCCC1=C(C#N)c1ccccc1 (stereo not drawn)	-3%	3%	-35%	1%	5%	-17%
C[C@@H]1O[C@@H](OC[C@H]2O[C@@H](Oc3c(-c4ccc(O)c(O)c4)oc4cc(O)cc(O)c4c3=O)[C@H](O)[C@@H](O)[C@@H]2O)[C@H](O)[C@H](O)[C@H]1O	?	11%	9%	5%	10%	2%
CCCCN(C(=O)CCC(=O)Nc1cc(C)on1)C(C(=O)NC1CCCC1)c1ccccc1C (stereo not drawn)	?	7%	-7%	?	-1%	-16%
C=CCn1c(SCC(=O)c2ccc(O)c(O)c2)nnc1-c1cccc(OC)c1	15µM*	1%	-19%	15µM*	-10%	3%
COc1ccc(C(=O)CSc2nnc(CNc3nc(-c4ccccc4)cs3)n2C)cc1	?	-20%	-3%	?	-14%	-18%
Cc1cc(C)n(C(N)=NC(=O)c2ccccc2)n1	0%	18%	0%	6%	8%	-9%
Cc1ccc(C)c(-n2c(N)c(C#N)c3nc4ccccc4nc32)c1	-16%	/	-7%	-22%	/	15%
Cc1c(C(=O)Nc2ccc(Oc3ccccc3)cc2)sc2nc3n(c(=O)c12)CCC3	18µM*	-21%	-32%	?	-27%	-5%
CCOC(=O)c1ccc2c(c1)NCc1cccc(OC)c1O2	10µM*	19%	0%	10µM*	7%	-21%
NC(=O)c1cc2ccncc2c2ccccc12	6.5µM*	-12%	-45%	13µM*	-8%	?
COc1ccc(C2Nc3ccccc3C(=O)N2Cc2ccco2)cc1COc1ccc(F)cc1 (stereo not drawn)	?	0%	6%	?	-6%	-16%
O=C(c1cc(-c2cccc(Br)c2)nc2ccccc12)N1CCCC1	-29%	6%	-12%	?	6%	-8%
COc1ccccc1-c1noc2ncnc(Nc3ccccc3C)c12	15µM*	-2%	1%	23µM*	-7%	-3%
Cc1noc(C)c1COc1cccc(C(=O)Nc2ccc(Br)cc2F)c1	6.5µM*	?	4%	8.2µM*	?	-23%
SMILES	DT40 TDP1 no CPT	HT1080-NT tox	HepG2 tox	TDP1 cell CPT	HT1080 IDH1KD tx	TGFb SMAD3 inh
Cc1cccc(/N=C/c2c(O)cc(C)oc2=O)n1	-7%	7%	4%	1%	7%	55%
Cc1ccc(Cl)cc1N1CCN(Cc2nc3c(c(=O)[nH]c(=O)n3C)n2CCc2ccccc2)CC1	?	9%	-1%	16µM*	7%	14%
CN(CC(=O)NCc1ccccc1Cl)S(=O)(=O)c1ccc2c(c1)n(C)c(=O)c(=O)n2C	24%	0%	4%	2%	6%	-5%
O=c1[nH]c(/C(Cl)=C/c2cccc(F)c2)nc2cc(C(F)(F)F)ccc12	23µM*	3%	0%	?	6%	6%
O=S(=O)(Nc1ccc(N2CCOCC2)cc1)c1cc(Cl)ccc1Cl	12µM*	-13%	-22%	-14%	-14%	0%
O=C(Nc1ccc(C(F)(F)F)cc1)c1cc(S(=O)(=O)N2CCCc3ccccc32)ccc1F	10µM*	/	-30%	7.3µM*	/	?
COc1ccc(Cl)cc1NC(=O)CSc1nncn1-c1cccnc1	-5%	-6%	-20%	-2%	-3%	3%
CCN(CC)c1ccc(NC(=O)CN2CCN(CC(=O)Nc3ccccc3OC)CC2)cc1	?	-10%	-27%	23µM*	-9%	-6%
COc1ccc(CC(=O)Nc2ccc(-c3cn4ccccc4n3)cc2)cc1	?	?	-28%	13µM*	?	2%
CC(C)C[C@H](NC(=O)C1CC(=O)N(c2ccc(F)cc2)C1)C(=O)N1CCCCC1 (stereo partly drawn)	-6%	-1%	-5%	2%	9%	-2%
COc1ccc(-c2csc(NC(=O)CSCC(=O)Nc3cc(C)on3)n2)cc1	23µM*	3%	-1%	?	11%	-28%
COc1cccc(C2c3[nH]c4ccccc4c3C[C@H]3C(=O)N(c4ccccc4C(=O)N4CCCC4C(=O)O)C(=O)N23)c1 (stereo partly drawn)	-4%	3%	-5%	3%	1%	-6%
CCN(CC)CCOC(=O)c1cccnc1	-8%	/	/	2%	/	/
Cn1c(=O)c2c(nc(CN3CCN(c4ccccc4F)CC3)n2CCCc2ccccc2)n(C)c1=O	21µM*	7%	-4%	16µM*	6%	?
FC(F)Sc1ccc(NC(=S)NCc2ccccc2)cc1	?	?	-14%	26µM*	21µM*	?
NC1=NC(c2ccccc2C(F)(F)F)N(c2ccc(F)c(Cl)c2)C(N)=N1 (stereo not drawn)	4.1µM*	-6%	-25%	21µM*	-13%	-5%
COc1ccc2nc3c(cc2c1)c(NC(=O)c1cccs1)nn3CC(C)C	?	?	-64%	?	13µM*	?
